# Assay results published in the supplement of paper PMC10382584, “Macrocyclization of linear molecules by deep learning to facilitate macrocyclic drug candidates discovery” (Nature Communications, 2023).
# Compound: Cc1cnc(Nc2ccc(OCCN3CCCC3)cc2)nc1Nc1cccc(S(=O)(=O)NC(C)(C)C)c1 [Fedratinib]
# Assay: percent of DMSO control binding (KINOMEscan); higher = weaker binding / less inhibition; extreme values may be limits of the assay
# Details: concentration: 100 nM
# UniProt Q8TBX8, sequence (Q8TBX8 whole entry): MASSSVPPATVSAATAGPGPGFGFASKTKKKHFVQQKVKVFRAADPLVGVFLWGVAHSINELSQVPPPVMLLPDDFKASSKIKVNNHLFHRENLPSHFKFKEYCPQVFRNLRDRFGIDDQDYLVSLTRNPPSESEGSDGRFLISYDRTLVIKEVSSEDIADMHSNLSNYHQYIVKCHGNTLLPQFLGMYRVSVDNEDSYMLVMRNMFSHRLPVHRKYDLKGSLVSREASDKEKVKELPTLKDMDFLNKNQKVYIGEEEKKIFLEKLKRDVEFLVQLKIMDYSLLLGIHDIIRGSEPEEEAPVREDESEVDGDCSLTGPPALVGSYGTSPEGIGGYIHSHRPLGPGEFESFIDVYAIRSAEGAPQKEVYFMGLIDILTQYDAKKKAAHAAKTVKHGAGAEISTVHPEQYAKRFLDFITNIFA
# UniProt P08922, sequence (P08922 whole entry): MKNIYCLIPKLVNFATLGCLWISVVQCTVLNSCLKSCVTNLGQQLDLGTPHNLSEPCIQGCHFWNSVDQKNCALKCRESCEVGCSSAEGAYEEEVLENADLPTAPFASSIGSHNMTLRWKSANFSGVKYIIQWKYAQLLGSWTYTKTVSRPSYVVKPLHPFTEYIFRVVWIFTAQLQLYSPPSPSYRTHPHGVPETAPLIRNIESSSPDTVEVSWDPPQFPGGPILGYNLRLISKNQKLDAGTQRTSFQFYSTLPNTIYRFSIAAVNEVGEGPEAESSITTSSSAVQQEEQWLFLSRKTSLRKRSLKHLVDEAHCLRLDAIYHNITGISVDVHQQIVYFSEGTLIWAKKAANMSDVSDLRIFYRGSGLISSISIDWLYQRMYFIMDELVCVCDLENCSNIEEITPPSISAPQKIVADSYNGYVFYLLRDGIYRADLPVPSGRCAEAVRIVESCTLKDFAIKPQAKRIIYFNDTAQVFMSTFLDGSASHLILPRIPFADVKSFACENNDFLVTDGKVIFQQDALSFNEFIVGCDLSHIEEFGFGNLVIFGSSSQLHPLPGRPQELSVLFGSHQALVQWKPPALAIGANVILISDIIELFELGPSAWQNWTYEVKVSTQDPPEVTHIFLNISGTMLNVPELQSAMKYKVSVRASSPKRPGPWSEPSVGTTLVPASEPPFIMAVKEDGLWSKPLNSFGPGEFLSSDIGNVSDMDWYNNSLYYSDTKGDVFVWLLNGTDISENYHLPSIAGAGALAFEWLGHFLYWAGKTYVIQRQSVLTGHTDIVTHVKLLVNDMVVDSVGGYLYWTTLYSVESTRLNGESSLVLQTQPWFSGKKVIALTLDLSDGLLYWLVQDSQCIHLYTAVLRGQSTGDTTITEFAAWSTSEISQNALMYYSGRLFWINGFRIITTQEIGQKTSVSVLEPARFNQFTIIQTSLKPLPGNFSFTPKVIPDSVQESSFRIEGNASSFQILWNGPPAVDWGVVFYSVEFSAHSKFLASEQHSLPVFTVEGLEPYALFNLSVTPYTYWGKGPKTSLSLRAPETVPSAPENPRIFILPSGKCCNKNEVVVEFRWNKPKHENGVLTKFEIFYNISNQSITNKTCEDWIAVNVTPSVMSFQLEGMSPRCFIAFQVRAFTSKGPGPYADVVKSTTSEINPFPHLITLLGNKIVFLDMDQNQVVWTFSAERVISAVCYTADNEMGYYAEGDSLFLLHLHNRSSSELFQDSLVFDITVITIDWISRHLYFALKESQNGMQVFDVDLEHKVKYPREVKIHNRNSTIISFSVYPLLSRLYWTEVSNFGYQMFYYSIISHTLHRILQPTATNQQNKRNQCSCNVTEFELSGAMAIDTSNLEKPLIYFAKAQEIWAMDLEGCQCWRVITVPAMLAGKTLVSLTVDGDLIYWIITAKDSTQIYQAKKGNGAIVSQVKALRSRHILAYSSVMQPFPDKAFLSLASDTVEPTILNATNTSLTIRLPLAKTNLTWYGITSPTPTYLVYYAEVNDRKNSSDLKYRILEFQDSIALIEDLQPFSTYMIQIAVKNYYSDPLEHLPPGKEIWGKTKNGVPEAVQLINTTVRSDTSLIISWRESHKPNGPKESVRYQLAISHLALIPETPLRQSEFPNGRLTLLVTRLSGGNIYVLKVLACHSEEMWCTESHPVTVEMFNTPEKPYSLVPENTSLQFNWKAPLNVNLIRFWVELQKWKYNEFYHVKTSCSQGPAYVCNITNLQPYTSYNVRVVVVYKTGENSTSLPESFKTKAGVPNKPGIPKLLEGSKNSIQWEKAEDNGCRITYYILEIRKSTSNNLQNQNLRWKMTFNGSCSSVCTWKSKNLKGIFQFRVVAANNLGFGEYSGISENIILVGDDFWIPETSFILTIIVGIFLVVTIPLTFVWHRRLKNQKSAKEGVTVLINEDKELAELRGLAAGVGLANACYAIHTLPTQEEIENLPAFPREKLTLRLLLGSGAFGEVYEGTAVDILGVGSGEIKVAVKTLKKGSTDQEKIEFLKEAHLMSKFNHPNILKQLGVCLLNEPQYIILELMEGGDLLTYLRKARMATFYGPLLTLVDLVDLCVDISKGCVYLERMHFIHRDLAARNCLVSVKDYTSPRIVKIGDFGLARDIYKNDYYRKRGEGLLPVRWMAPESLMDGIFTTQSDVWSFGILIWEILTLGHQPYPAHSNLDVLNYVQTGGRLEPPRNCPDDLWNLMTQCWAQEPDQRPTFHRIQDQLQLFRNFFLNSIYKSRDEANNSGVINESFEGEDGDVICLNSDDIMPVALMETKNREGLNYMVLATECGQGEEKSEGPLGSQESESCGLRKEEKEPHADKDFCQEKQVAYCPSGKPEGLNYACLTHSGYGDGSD
# UniProt Q59H18, sequence (Q59H18 whole entry): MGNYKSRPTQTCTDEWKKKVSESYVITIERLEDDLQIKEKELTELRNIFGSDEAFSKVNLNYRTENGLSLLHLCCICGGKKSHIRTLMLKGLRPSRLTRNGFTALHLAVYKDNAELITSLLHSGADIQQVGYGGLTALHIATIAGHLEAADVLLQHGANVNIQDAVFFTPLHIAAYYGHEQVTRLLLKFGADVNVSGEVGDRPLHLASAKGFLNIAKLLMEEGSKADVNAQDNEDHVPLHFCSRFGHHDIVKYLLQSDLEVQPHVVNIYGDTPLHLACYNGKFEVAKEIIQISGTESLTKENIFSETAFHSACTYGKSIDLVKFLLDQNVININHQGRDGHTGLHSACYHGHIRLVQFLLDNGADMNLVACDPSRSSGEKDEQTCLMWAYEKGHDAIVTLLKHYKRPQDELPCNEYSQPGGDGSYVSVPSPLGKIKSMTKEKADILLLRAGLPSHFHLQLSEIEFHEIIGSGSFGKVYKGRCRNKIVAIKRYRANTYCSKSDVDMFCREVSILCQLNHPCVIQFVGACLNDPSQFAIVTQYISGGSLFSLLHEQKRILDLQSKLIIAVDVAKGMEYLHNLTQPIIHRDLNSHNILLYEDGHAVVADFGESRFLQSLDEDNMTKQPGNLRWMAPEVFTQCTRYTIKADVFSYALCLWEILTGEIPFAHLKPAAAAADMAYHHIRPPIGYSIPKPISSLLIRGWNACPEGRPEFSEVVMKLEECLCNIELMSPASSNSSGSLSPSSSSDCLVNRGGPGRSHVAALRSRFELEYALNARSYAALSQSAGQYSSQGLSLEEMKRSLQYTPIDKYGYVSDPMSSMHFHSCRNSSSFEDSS
# UniProt P27037, sequence (P27037 whole entry): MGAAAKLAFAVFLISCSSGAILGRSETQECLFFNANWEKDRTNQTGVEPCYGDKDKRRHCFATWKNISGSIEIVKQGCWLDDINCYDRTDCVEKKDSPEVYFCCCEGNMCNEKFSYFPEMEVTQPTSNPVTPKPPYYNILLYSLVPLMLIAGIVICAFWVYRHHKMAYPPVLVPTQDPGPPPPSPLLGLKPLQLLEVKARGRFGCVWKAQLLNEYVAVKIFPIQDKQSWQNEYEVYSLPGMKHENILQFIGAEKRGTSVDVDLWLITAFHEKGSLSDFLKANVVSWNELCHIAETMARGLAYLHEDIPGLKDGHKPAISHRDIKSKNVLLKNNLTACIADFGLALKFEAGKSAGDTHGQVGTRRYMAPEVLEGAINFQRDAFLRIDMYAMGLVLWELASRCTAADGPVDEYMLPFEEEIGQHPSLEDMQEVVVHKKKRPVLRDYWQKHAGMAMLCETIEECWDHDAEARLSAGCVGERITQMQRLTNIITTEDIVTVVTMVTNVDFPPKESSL
# UniProt Q9P286, sequence (Q9P286 whole entry, looked up): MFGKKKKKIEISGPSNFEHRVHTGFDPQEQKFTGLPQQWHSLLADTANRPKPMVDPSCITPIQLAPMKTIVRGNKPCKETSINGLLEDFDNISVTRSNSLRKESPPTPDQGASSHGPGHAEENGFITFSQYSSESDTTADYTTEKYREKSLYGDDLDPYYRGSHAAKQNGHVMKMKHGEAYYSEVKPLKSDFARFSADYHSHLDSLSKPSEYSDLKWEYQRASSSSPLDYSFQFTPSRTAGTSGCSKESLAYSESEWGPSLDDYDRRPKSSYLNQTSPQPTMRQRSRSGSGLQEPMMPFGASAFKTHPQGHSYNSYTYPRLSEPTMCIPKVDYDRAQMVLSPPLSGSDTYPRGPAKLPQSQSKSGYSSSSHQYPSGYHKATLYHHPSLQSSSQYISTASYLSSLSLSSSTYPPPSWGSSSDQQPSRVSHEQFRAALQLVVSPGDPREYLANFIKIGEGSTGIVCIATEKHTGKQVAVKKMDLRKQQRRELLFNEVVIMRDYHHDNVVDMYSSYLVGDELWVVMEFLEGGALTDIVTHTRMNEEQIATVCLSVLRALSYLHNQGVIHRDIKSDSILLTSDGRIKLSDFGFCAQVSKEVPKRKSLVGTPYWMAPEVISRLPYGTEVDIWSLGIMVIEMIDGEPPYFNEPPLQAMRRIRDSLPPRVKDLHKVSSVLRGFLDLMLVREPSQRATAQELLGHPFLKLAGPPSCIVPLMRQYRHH
row,Target,percent of DMSO control binding
1,FLT4 (UniProt P35916),100%
2,PFCDPK1(P.falciparum),100%
3,RSK1(Kin.Dom.1-N-terminal) (UniProt Q15418),89%
4,MAP3K3 (UniProt Q99759),78%
5,EGFR(S752-I759del) (UniProt P00533),88%
6,PAK7 (UniProt Q9P286),100%
7,p38-alpha (UniProt Q16539),78%
8,ROCK1 (UniProt Q13464),40%
9,ERBB2 (UniProt P04626),73%
10,EGFR(T790M) (UniProt P00533),100%
11,PIK4CB (UniProt Q9UBF8),97%
12,DYRK1B (UniProt Q9Y463),97%
13,ACVR2A (UniProt P27037),100%
14,CAMKK2 (UniProt Q96RR4),100%
15,CDC2L5 (UniProt Q14004),78%
16,MKNK1 (UniProt Q9BUB5),88%
17,AMPK-alpha2 (UniProt P54646),100%
18,RPS6KA4(Kin.Dom.2-C-terminal) (UniProt O75676),39%
19,PRKG1 (UniProt Q13976),100%

row,Target,percent of DMSO control binding
1,RSK3(Kin.Dom.1-N-terminal),100%
2,MLK3 (UniProt Q16584),100%
3,RAF1 (UniProt P04049),85%
4,MET(M1250T) (UniProt P08581),94%
5,ROS1 (UniProt P08922),88%
6,CDKL5 (UniProt O76039),91%
7,CDKL2 (UniProt Q92772),100%
8,PRKCQ (UniProt Q04759),100%
9,RPS6KA4(Kin.Dom.1-N-terminal) (UniProt O75676),100%
10,PAK4 (UniProt O96013),100%
11,PFTK1 (UniProt O94921),100%
12,BRAF(V600E),95%
13,PIP5K2C (UniProt Q8TBX8),100%
14,LTK (UniProt P29376),100%
15,MEK2 (UniProt P36507),66%
16,TNNI3K (UniProt Q59H18),97%
17,BTK (UniProt Q06187),87%
18,SGK3 (UniProt Q96BR1),91%
